Measurements reported in PMC7862700, “An all-to-all approach to the identification of sequence-specific readers for epigenetic DNA modifications on cytosine”.

How the values were obtained:
Assay in all cases: DAPPL (digital affinity profiling via proximity ligation, sequencing); 10 mM Tris-HCl pH 7.5, 50 mM NaCl, 1 mM DTT, 4% glycerol, room temperature, 30 min; GST-TFs on glutathione beads, 16-mer random dsDNA library, 0.1% formaldehyde crosslink after washing; high values mean tight binding
Conditions in all cases: protein: recombinant; tags: N-terminal GST; dsDNA, one strand shown
[1] = molecular target: T1, FLI1 (Homo sapiens, UniProt Q01543 1-452)
T1 sequence: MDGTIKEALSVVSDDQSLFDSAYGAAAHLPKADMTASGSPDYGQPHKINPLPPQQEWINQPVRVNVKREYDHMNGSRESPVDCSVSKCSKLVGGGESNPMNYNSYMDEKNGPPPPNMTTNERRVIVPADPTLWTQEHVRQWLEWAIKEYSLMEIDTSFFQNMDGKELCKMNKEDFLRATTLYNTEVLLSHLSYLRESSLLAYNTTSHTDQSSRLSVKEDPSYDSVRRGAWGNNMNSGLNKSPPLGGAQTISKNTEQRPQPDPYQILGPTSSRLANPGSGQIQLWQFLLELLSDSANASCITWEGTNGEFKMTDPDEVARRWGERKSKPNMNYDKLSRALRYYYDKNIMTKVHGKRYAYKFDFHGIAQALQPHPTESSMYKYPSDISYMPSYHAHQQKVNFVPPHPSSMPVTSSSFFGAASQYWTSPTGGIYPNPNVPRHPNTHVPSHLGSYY
Procedure, shortened: (§1)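 In yeast, human transcription factors were expressed with a GST fusion, then pulled down on glutathione beads and given DNA barcodes. Pooled with a tag-only sample, they were exposed to 200 nmole of a 16-mer random double-stranded DNA library (Tris/NaCl/DTT/glycerol buffer, room temperature, 30 min), washed, crosslinked with 0.1% formaldehyde, proximity-ligated using BsaI/T4 ligase for 1 h at 37 °C, PCR-amplified and read on an Illumina NextSeq500. Each hexamer's frequency of reads for a factor, divided by the matching frequency for the tag-only sample, gives the binding signal.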

[2] = molecular target: T2, ELK1 (Homo sapiens, UniProt P19419 1-428)
T2 sequence: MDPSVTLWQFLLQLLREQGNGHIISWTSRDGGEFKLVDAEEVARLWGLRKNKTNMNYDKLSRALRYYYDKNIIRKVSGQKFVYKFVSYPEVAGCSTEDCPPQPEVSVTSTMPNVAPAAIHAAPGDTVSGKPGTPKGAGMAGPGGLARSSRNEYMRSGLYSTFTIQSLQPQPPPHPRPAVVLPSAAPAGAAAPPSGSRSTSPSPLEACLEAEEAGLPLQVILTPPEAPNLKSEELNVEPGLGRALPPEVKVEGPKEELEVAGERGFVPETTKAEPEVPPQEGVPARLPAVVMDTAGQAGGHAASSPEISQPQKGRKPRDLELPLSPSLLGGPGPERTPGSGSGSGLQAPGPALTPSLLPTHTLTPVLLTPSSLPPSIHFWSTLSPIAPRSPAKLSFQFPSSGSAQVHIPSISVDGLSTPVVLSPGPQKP
Procedure, shortened: as §1

[3] = molecular target: T3, GABPA (Homo sapiens, UniProt Q06546 1-454)
T3 sequence: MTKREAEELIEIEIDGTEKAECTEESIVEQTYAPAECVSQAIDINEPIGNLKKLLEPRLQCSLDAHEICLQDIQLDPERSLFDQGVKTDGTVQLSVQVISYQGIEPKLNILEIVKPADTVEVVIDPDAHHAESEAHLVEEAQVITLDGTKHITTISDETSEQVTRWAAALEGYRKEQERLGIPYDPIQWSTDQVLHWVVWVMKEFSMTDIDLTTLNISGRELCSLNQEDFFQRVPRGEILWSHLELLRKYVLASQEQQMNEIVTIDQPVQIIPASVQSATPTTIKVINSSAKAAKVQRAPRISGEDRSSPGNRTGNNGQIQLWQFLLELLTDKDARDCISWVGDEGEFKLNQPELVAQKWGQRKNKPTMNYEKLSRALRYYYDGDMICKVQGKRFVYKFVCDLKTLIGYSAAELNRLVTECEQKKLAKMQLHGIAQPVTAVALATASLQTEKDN
Procedure, shortened: as §1

[4] = molecular target: T4, ERG (Homo sapiens, UniProt P11308 1-479)
T4 sequence: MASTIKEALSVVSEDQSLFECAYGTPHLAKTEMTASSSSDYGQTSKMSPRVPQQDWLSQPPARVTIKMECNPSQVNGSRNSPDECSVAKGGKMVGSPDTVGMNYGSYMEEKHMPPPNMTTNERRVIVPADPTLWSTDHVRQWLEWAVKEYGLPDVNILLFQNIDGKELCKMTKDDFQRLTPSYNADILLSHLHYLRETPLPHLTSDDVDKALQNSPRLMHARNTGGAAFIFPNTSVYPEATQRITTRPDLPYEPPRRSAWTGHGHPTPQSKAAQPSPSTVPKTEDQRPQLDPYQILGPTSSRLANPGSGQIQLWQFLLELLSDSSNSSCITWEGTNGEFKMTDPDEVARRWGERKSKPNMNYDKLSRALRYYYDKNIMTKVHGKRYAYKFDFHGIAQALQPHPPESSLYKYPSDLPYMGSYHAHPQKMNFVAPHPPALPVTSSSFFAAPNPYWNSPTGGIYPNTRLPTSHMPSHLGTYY
Procedure, shortened: as §1

[5] = molecular target: ELF1 (Homo sapiens, UniProt P32519 1-619)
Chain of ELF1 (P32519 whole entry): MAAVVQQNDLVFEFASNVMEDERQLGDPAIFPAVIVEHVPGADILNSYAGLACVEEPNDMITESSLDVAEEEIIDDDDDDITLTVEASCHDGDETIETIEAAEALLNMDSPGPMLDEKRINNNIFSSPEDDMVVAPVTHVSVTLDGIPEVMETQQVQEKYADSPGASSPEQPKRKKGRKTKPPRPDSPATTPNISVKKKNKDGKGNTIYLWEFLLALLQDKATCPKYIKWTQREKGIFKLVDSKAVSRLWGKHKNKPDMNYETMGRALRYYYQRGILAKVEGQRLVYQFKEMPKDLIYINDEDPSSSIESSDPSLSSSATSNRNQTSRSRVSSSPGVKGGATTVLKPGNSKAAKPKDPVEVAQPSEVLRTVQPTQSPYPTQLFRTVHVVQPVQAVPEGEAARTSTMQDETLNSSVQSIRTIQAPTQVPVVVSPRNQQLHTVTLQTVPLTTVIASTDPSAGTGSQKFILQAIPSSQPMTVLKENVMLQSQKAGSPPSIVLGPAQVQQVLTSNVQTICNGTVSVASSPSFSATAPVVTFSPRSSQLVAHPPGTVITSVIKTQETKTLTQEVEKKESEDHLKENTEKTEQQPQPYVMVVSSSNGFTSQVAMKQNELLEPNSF
Procedure, shortened: as §1

[6] = molecular target: T5, EHF (Homo sapiens, UniProt Q9NZC4 1-300)
T5 sequence: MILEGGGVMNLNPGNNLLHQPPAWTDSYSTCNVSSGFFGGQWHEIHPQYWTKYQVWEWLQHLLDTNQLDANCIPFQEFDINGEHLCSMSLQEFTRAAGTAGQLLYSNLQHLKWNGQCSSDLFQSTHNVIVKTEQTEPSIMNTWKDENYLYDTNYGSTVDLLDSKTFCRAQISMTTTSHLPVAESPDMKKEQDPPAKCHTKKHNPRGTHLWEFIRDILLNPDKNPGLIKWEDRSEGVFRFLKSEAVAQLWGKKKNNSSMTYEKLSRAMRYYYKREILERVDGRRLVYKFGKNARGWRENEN
Procedure, shortened: as §1

[7] = molecular target: SPI1 (Homo sapiens, UniProt P17947 1-270)
Procedure, shortened: as §1

[8] = molecular target: SPIB (Homo sapiens, UniProt Q01892 1-262)
Chain of SPIB (Q01892 whole entry): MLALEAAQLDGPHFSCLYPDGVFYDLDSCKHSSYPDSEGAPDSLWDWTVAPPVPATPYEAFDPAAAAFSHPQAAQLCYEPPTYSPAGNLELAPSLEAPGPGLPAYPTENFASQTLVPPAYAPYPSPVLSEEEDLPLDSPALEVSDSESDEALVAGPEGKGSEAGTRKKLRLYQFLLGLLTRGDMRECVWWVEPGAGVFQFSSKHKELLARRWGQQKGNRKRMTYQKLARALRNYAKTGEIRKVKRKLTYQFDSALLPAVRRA
Procedure, shortened: as §1

[9] = molecular target: T6, ELK3 (Homo sapiens, UniProt P41970 1-407)
T6 sequence: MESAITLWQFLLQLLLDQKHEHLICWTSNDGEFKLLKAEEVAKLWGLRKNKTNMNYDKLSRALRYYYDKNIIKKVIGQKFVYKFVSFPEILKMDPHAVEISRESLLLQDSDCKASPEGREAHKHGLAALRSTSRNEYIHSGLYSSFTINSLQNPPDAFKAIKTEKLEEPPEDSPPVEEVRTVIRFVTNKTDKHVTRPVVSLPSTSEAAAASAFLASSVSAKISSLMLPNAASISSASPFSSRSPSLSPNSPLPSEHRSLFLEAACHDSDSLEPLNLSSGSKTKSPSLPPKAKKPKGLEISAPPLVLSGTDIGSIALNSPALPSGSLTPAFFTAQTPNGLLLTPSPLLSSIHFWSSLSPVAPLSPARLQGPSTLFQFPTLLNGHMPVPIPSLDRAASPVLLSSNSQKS
Procedure, shortened: as §1

CTCTAT
binding signal [1]: 1.09 fold enrichment (6-mer frequency, TF over GST control)
binding signal [2]: 1.22 fold enrichment (6-mer frequency, TF over GST control)
binding signal [3]: 1.2 fold enrichment (6-mer frequency, TF over GST control)
binding signal [4]: 1.17 fold enrichment (6-mer frequency, TF over GST control)
binding signal [5]: 1.22 fold enrichment (6-mer frequency, TF over GST control)
binding signal [6]: 1.09 fold enrichment (6-mer frequency, TF over GST control)
binding signal [7]: 1.16 fold enrichment (6-mer frequency, TF over GST control)
binding signal [8]: 1.17 fold enrichment (6-mer frequency, TF over GST control)
binding signal [9]: 1.11 fold enrichment (6-mer frequency, TF over GST control)

TACTCA
binding signal [1]: 1.14 fold enrichment (6-mer frequency, TF over GST control)
binding signal [2]: 1.24 fold enrichment (6-mer frequency, TF over GST control)
binding signal [3]: 1.2 fold enrichment (6-mer frequency, TF over GST control)
binding signal [4]: 1.19 fold enrichment (6-mer frequency, TF over GST control)
binding signal [5]: 1.19 fold enrichment (6-mer frequency, TF over GST control)
binding signal [6]: 1.3 fold enrichment (6-mer frequency, TF over GST control)
binding signal [7]: 1.14 fold enrichment (6-mer frequency, TF over GST control)
binding signal [8]: 1.36 fold enrichment (6-mer frequency, TF over GST control)
binding signal [9]: 1.2 fold enrichment (6-mer frequency, TF over GST control)

GTTCTC
binding signal [1]: 1.36 fold enrichment (6-mer frequency, TF over GST control)
binding signal [2]: 1.18 fold enrichment (6-mer frequency, TF over GST control)
binding signal [3]: 1.4 fold enrichment (6-mer frequency, TF over GST control)
binding signal [4]: 1.27 fold enrichment (6-mer frequency, TF over GST control)
binding signal [5]: 1.28 fold enrichment (6-mer frequency, TF over GST control)
binding signal [6]: 1.22 fold enrichment (6-mer frequency, TF over GST control)
binding signal [7]: 1.33 fold enrichment (6-mer frequency, TF over GST control)
binding signal [8]: 1.35 fold enrichment (6-mer frequency, TF over GST control)
binding signal [9]: 1.19 fold enrichment (6-mer frequency, TF over GST control)

TCCCAC
binding signal [1]: 1.31 fold enrichment (6-mer frequency, TF over GST control)
binding signal [2]: 1.42 fold enrichment (6-mer frequency, TF over GST control)
binding signal [3]: 1.36 fold enrichment (6-mer frequency, TF over GST control)
binding signal [4]: 1.37 fold enrichment (6-mer frequency, TF over GST control)
binding signal [5]: 1.47 fold enrichment (6-mer frequency, TF over GST control)
binding signal [6]: 1.38 fold enrichment (6-mer frequency, TF over GST control)
binding signal [7]: 1.34 fold enrichment (6-mer frequency, TF over GST control)
binding signal [8]: 1.26 fold enrichment (6-mer frequency, TF over GST control)
binding signal [9]: 1.27 fold enrichment (6-mer frequency, TF over GST control)

ACTAAA
binding signal [1]: 1.26 fold enrichment (6-mer frequency, TF over GST control)
binding signal [2]: 1.22 fold enrichment (6-mer frequency, TF over GST control)
binding signal [3]: 1.34 fold enrichment (6-mer frequency, TF over GST control)
binding signal [4]: 1.3 fold enrichment (6-mer frequency, TF over GST control)
binding signal [5]: 1.32 fold enrichment (6-mer frequency, TF over GST control)
binding signal [6]: 1.21 fold enrichment (6-mer frequency, TF over GST control)
binding signal [7]: 1.32 fold enrichment (6-mer frequency, TF over GST control)
binding signal [8]: 1.28 fold enrichment (6-mer frequency, TF over GST control)
binding signal [9]: 1.34 fold enrichment (6-mer frequency, TF over GST control)

GCTAGC
binding signal [1]: 1.17 fold enrichment (6-mer frequency, TF over GST control)
binding signal [2]: 1.23 fold enrichment (6-mer frequency, TF over GST control)
binding signal [3]: 1.18 fold enrichment (6-mer frequency, TF over GST control)
binding signal [4]: 1.22 fold enrichment (6-mer frequency, TF over GST control)
binding signal [5]: 1.18 fold enrichment (6-mer frequency, TF over GST control)
binding signal [6]: 1.19 fold enrichment (6-mer frequency, TF over GST control)
binding signal [7]: 1.29 fold enrichment (6-mer frequency, TF over GST control)
binding signal [8]: 1.17 fold enrichment (6-mer frequency, TF over GST control)
binding signal [9]: 1.22 fold enrichment (6-mer frequency, TF over GST control)

TTTCTC
binding signal [1]: 1.64 fold enrichment (6-mer frequency, TF over GST control)
binding signal [2]: 1.66 fold enrichment (6-mer frequency, TF over GST control)
binding signal [3]: 1.58 fold enrichment (6-mer frequency, TF over GST control)
binding signal [4]: 1.54 fold enrichment (6-mer frequency, TF over GST control)
binding signal [5]: 1.62 fold enrichment (6-mer frequency, TF over GST control)
binding signal [6]: 1.59 fold enrichment (6-mer frequency, TF over GST control)
binding signal [7]: 1.7 fold enrichment (6-mer frequency, TF over GST control)
binding signal [8]: 1.63 fold enrichment (6-mer frequency, TF over GST control)
binding signal [9]: 1.46 fold enrichment (6-mer frequency, TF over GST control)

ACTCAA
binding signal [1]: 1.19 fold enrichment (6-mer frequency, TF over GST control)
binding signal [2]: 1.23 fold enrichment (6-mer frequency, TF over GST control)
binding signal [3]: 1.22 fold enrichment (6-mer frequency, TF over GST control)
binding signal [4]: 1.21 fold enrichment (6-mer frequency, TF over GST control)
binding signal [5]: 1.22 fold enrichment (6-mer frequency, TF over GST control)
binding signal [6]: 1.18 fold enrichment (6-mer frequency, TF over GST control)
binding signal [7]: 1.24 fold enrichment (6-mer frequency, TF over GST control)
binding signal [8]: 1.23 fold enrichment (6-mer frequency, TF over GST control)
binding signal [9]: 1.31 fold enrichment (6-mer frequency, TF over GST control)
